According to the supplement of paper PMC12636033:
± gives the standard deviation of the averaged measurements. The full ranking holds about 33,000 sequences; the median of “E-score (rank enrichment, -0.5 to 0.5)” is about -0.0075, and the highest 2% start at about 0.23. The list comes from a sample in which the highest values are over-represented; it also holds similar and randomly drawn sequences.

System: WT Max(13-93) synthetic (M65Nle)
Test: PBM 8-mer E-score (E-score (rank enrichment, -0.5 to 0.5)); higher = stronger preferential binding
Protocol: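 Protein binding microarray (universal PBM chip covering all 10-mers in fixed probe flanks) with chemically synthesized human Max(13-93) bHLH-LZ analogs (not full-length Max) bearing noncanonical residues (hArg, Tha, Aib, Nle at 65) and aromatic Cys staples. Read-out per 8-mer (and its reverse complement): E-score (rank-based enrichment, -0.5 to 0.5) and Z-score of median probe intensity.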

| Sequence | PBM 8-mer E-score |
| --- | --- |
| ACATTTTA | 0.297 ± 0.048 |
| AATATATG | 0.251 ± 0.011 |
| CAAATGTG | 0.152 ± 0.026 |
| AATGCATA | 0.206 ± 0.12 |
| ACTAGGTA | 0.102 ± 0.04 |
| GACCCCGC | -0.0133 ± 0.0045 |
| TATATTCA | 0.151 ± 0.15 |
| AATGGAAG | 0.0617 ± 0.11 |
| CAGTGATG | 0.0281 ± 0.13 |
| AATCAACA | 0.283 ± 0.051 |
| ATAATTTG | 0.254 ± 0.031 |
| CCGTGATC | -0.0695 ± 0.058 |
| GCGGGCCA | -0.176 ± 0.11 |
| ACGTGTCG | 0.339 ± 0.0083 |
| CTTTAAAC | 0.143 ± 0.0068 |
| CATGGTCG | 0.219 ± 0.039 |
| AACGTGGG | 0.215 ± 0.03 |
| ACAAAAAA | 0.251 ± 0.016 |
| GACGAATA | 0.17 ± 0.011 |
| AGGTGTGG | 0.0754 ± 0.09 |
| AGGAGGTA | -0.168 ± 0.047 |
| AATGATAA | 0.146 ± 0.062 |
| ACGCACAG | -0.0926 ± 0.096 |
| AAGTGAGT | 0.0792 ± 0.0081 |
| GCATGTAC | 0.197 ± 0.093 |

| Sequence | PBM 8-mer E-score |
| --- | --- |
| ACATCGCC | 0.0533 ± 0.012 |
| CGGGCGAA | -0.0278 ± 0.057 |
| CGTAAAAA | 0.107 ± 0.012 |
| CACATGAG | 0.0368 ± 0.07 |
| CCGTAGCC | -0.216 ± 0.071 |
| ATGTGTAA | 0.236 ± 0.0034 |
| ATCGGCCA | -0.199 ± 0.054 |
| CTTTCGTC | 0.0247 ± 0.074 |
| CGGCAACA | -0.15 ± 0.01 |
| AATGCAAT | 0.237 ± 0.029 |
| AATAACAC | 0.0775 ± 0.12 |
| ATCGTCTC | -0.00218 ± 0.023 |
| CATATAGA | 0.166 ± 0.049 |
| AATACAAC | 0.233 ± 0.077 |
| GAATGACA | 0.0853 ± 0.076 |
| AATGTGGA | 0.0921 ± 0.085 |
| AGTTATAA | 0.132 ± 0.08 |
| AACATAAA | 0.225 ± 0.066 |
| GCTGCAGA | -0.00761 ± 0.073 |
| CGTATACA | 0.105 ± 0.07 |
| GGGGGTCA | -0.172 ± 0.1 |
| CTAATCCC | 0.144 ± 0.024 |
| CTATCTGC | -0.0743 ± 0.063 |
| CGAACTTC | -0.102 ± 0.023 |
| CGAGATGA | -0.159 ± 0.091 |

| Sequence | PBM 8-mer E-score |
| --- | --- |
| ACAACGTC | -0.0474 ± 0.05 |
| GATACTGA | -0.0332 ± 0.11 |
| GATCCACC | -0.171 ± 0.058 |
| ACCACTCC | 0.0165 ± 0.045 |
| ACATACGA | 0.237 ± 0.015 |
| ATTGTAGA | 0.302 ± 0.0094 |
| CCGTGAGC | -0.142 ± 0.048 |
| TCGCTGCA | -0.149 ± 0.09 |
| GCTAAAAC | -0.101 ± 0.028 |
| ATTTATAC | 0.188 ± 0.078 |
| AACACATC | -0.0183 ± 0.028 |
| GATGTGCA | 0.052 ± 0.059 |
| GTCTCTAA | -0.108 ± 0.17 |
| ACAGCATC | 0.0804 ± 0.099 |
| CTGCTATC | -0.116 ± 0.021 |
| ACTGTGTG | 0.0422 ± 0.088 |
| AAGCATGC | 0.312 ± 0.066 |
| ATTAAACA | 0.095 ± 0.031 |
| ATACAAAT | 0.249 ± 0.035 |
| AAGAAATA | 0.129 ± 0.0058 |
| AGAGGACA | -0.0937 ± 0.095 |
| ACCAGGGA | 0.0354 ± 0.19 |
| AAAACGGC | 0.251 ± 0.16 |
| CACGTGAA | 0.388 ± 0.053 |
| AAAGCATG | 0.303 ± 0.017 |

| Sequence | PBM 8-mer E-score |
| --- | --- |
| TCGCATCA | 0.046 ± 0.015 |
| ACATGGCG | 0.183 ± 0.026 |
| AGCATTAA | 0.173 ± 0.078 |
| CACCATTA | -0.0432 ± 0.14 |
| AACCCCAT | 0.00208 ± 0.027 |
| CGATATAC | 0.0759 ± 0.16 |
| AGATGGAC | -0.09113 ± 0.00061 |
| CGTGTAAG | 0.113 ± 0.075 |
| CATAATCA | 0.101 ± 0.028 |
| AAATCAAC | 0.129 ± 0.0028 |
| AATATTAA | 0.263 ± 0.014 |
| GACATGGC | 0.073 ± 0.098 |
| GAATTGCA | 0.06 ± 0.059 |
| ATTTTATG | 0.19 ± 0.12 |
| ATGCCGCC | -0.15 ± 0.1 |
| GGTGTGCA | -0.0425 ± 0.051 |
| CAAACACG | 0.285 ± 0.064 |
| CCCTACGG | -0.21 ± 0.015 |
| ATTAATGA | 0.264 ± 0.076 |
| AACAACAA | 0.222 ± 0.06 |
| CCGTGGTA | -0.0399 ± 0.0038 |
| CTTAAGTA | 0.0679 ± 0.077 |
| CGTACCAG | -0.0661 ± 0.0056 |
| CGACCGTA | -0.107 ± 0.19 |
| AGCAATGC | 0.12 ± 0.09 |

| Sequence | PBM 8-mer E-score |
| --- | --- |
| AGGCACAC | -0.00413 ± 0.014 |
| CCTGGCCC | -0.288 ± 0.052 |
| TTACACAA | 0.00996 ± 0.084 |
| TAAGCTTA | 0.152 ± 0.0028 |
| CTAATATA | 0.203 ± 0.012 |
| TACACATA | 0.213 ± 0.083 |
| CACACATA | 0.0464 ± 0.029 |
| ACAATGAT | 0.241 ± 0.024 |
| CAAAATGG | 0.116 ± 0.0099 |
| CCTGTGAA | -0.00915 ± 0.077 |
| AGGTGACG | -0.053 ± 0.045 |
| ATGTTTTG | 0.24 ± 0.066 |
| CATGGGGG | 0.0813 ± 0.1 |
| CACAGGTA | 0.11 ± 0.061 |
| CCAACTTC | 0.0001 ± 0.0037 |
| AATATACA | 0.246 ± 0.052 |
| ACAACACG | 0.261 ± 0.034 |
| AATGCTTA | 0.194 ± 0.036 |
| AATGTGTC | 0.0393 ± 0.0075 |
| AACGGTAC | 0.0818 ± 0.035 |
| TATATGAA | 0.15 ± 0.097 |
| CACGGTGC | 0.0526 ± 0.033 |
| AATTTATC | 0.15 ± 0.049 |
| CCGATTAG | 0.0704 ± 0.0021 |
| GCACGTAC | 0.0338 ± 0.094 |

| Sequence | PBM 8-mer E-score |
| --- | --- |
| ACCTAATG | 0.00028 ± 0.0032 |
| ACACGTAC | 0.159 ± 0.044 |
| AGGGAATC | -0.0163 ± 0.031 |
| CTGCGTGC | -0.0949 ± 0.0091 |
| AGTAGCTA | 0.178 ± 0.057 |
| CCGTCTAC | 0.0424 ± 0.084 |
| TTATATAA | 0.256 ± 0.13 |
| GCTTTTTA | 0.237 ± 0.16 |
| AGGACGGG | -0.111 ± 0.0023 |
| GACGTGTA | -0.0197 ± 0.094 |
| GCGTGATA | 0.157 ± 0.0055 |
| CTGTAAAA | 0.0812 ± 0.032 |
| GACAACCC | 0.0334 ± 0.15 |
| AGACGTAG | 0.0572 ± 0.041 |
| CCGTGTCA | 0.0378 ± 0.022 |
| ACACGTGT | 0.487 ± 0.002 |
| ATAAAATC | 0.109 ± 0.055 |
| AAACCCTG | 0.124 ± 0.14 |
| ATGAAAAA | 0.158 ± 0.13 |
| GCATGATA | 0.273 ± 0.01 |
| ATCATATA | 0.204 ± 0.012 |
| ATAATTAT | 0.239 ± 0.0049 |
| TGCCCGCA | 0.0712 ± 0.065 |
| CACCCTCC | 0.202 ± 0.054 |
| GCAAGCAA | -0.0138 ± 0.026 |

| Sequence | PBM 8-mer E-score |
| --- | --- |
| CGATGTGA | -0.114 ± 0.17 |
| CCTACTAA | -0.0419 ± 0.0019 |
| AACATGTT | 0.137 ± 0.042 |
| AAGCTCAT | -0.131 ± 0.098 |
| GTATGTCA | 0.246 ± 0.028 |
| CCCGGGCA | -0.273 ± 0.045 |
| CAAGCATA | 0.104 ± 0.034 |
| CTATTAAA | 0.173 ± 0.011 |
| GATGGTTA | 0.0493 ± 0.12 |
| CGACACCG | -0.265 ± 0.12 |
| CGAGGCCG | -0.243 ± 0.075 |
| AGCCTGGA | -0.148 ± 0.017 |
| AACATACA | 0.26 ± 0.062 |
| AAATATAA | 0.24 ± 0.048 |
| ACGTTATA | 0.241 ± 0.038 |
| GATATAAA | 0.0778 ± 0.026 |
| AAACAAAT | 0.275 ± 0.05 |
| ATACCACG | 0.255 ± 0.015 |
| ATATTAAC | 0.218 ± 0.013 |
| GGAGGGTA | 0.0987 ± 0.018 |
| GATTCCAC | -0.0239 ± 0.16 |
| AATACAAG | 0.148 ± 0.0056 |
